EPAC2 antag = EPAC2 (human) antagonism. Q8WZA2. EPAC2 GEF exchange of Rap1B-BODIPY-GDP, fluorescence. Potency, µM (doses to about 114 µM), inactives show top-dose activity, negative = inhibition, hits mostly inhibitors. 0.18% of 360,000 active; further: on the % scale 0 is the no-effect control and ±100 the full control effect; nearly all actives have a fitted effect of over 45% in size
EPAC1 antagonist = EPAC1 (human) antagonism | EPAC1 GEF assay, Rap1b-BODIPY-GDP exchange fluorescence | Potency, µM (top dose mostly 115 µM), without a hit: at the highest dose activity change, negative = inhibition, most hits filed as inhibitors | 0.14% of 360,000 active | AID 720709;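 further: plate controls were vehicle for no effect and positive control for full effect; nearly all actives have a fitted effect of over 50% in size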
Target sequence (O95398 whole entry, looked up): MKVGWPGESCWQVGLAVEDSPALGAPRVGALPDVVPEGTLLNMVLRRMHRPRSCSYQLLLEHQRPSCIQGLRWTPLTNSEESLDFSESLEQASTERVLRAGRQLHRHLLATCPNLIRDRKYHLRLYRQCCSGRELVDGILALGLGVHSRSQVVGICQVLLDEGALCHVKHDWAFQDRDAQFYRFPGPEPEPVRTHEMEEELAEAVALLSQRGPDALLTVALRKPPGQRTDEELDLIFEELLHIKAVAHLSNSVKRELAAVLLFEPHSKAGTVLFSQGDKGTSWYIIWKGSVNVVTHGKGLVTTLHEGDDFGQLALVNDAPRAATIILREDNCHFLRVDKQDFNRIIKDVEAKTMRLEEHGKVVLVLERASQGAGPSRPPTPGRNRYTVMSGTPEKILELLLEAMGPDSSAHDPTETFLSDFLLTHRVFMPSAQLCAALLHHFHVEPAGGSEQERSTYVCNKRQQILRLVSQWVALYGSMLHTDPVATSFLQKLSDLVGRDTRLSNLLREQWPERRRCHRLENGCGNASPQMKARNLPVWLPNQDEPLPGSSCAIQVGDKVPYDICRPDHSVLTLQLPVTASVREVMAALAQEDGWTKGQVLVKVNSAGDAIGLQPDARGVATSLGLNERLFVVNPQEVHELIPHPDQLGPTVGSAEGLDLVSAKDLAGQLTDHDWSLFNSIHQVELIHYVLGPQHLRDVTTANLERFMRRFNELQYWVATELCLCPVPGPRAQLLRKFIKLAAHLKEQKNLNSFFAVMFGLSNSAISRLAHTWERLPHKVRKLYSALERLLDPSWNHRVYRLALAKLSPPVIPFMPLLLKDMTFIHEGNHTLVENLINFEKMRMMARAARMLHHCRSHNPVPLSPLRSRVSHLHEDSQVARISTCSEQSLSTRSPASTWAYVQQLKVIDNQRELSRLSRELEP
USP1-UAF1 inh = inhibitors of human USP1/UAF1 deubiquitinase | 0.23% of 390,000 active | Potency, µM (series often up to 57.1 µM), inactives show at the highest dose activity change, negative = inhibition, usual class: inhibitors | O94782 | recombinant USP1/UAF1, Ub-Rhodamine cleavage fluorescence | AID 743255; further: on the % scale 0 is the no-effect control and ±100 the full control effect; nearly all actives have a fitted effect of over 60% in size
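In this screen, compounds sit with the deubiquitinase complex (1nM) for 15 min at room temperature before Ub-Rho is added at 150nM final. Fluorescence rise is then followed for 6 reads every 60 seconds.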
EPAC2 ag = agonists of human EPAC2 (RAPGEF4) | Q8WZA2 | EPAC2 activation, biochemical qHTS; response scale: 100% = 6.5 mM cAMP response | Potency, µM (titrated, usually from 154 µM), for the others: top-dose activation, usual class: activators | 0.079% of 360,000 active | AID 720711; further: nearly all actives have a fitted effect of over 50% in size
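Fluorescence exchange assay: 100 nM EPAC2 with 250 nM RAP1B-BODIPY-GDP and 50 uM GDP; compounds tested as a concentration-titration series (qHTS). Loss of Rap1-bound BODIPY-GDP fluorescence read at 480/540 nm; data normalized to 6.5 mM cAMP.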
EPAC1 agonist = activates human EPAC1 exchange factor. AID 720707. O95398. Potency, µM (top dose mostly 154 µM), without a hit: at the top dose activation, usual class: activators. EPAC1 agonist qHTS, biochemical assay; response scale: 100% = response to 6.5 mM cAMP. 0.073% of 360,000 active; further: nearly all actives have a fitted effect of over 60% in size
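Nucleotide exchange assay: 100 nM EPAC1 with 250 nM Rap1B loaded with BODIPY-GDP and 50 uM GDP, room temperature. Fluorescence (480/540 nm) read every 5 min for 30 min; signal change normalized to 6.5 mM cAMP as full agonist.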
Starred values were filed as active, the others as inactive; i = inactive; ? = inconclusive; nt = not tested or not shown. Hits are enriched below; roughly 0.49% of the tested compounds scored in any of these assays. The call rests on the fitted dose curve; in most records, active means well fitted curve in the direction sought with a large enough effect; inconclusive means small, poorly fitted or top-dose-only effect, or another doubt; inactive means no such curve, though single readings can be large; an effect the other way counts as inactive or inconclusive. Potency means the concentration at half of the fitted maximal effect.

SMILES	EPAC2 antag	EPAC1 antagonist	USP1-UAF1 inh	EPAC2 ag	EPAC1 agonist
COc1ccc(C(=O)Nc2cccc(-c3cn4ccsc4n3)c2)c(OC)c1	nt	nt	-19.5%	nt	nt
O=C(NCc1cccc(F)c1)c1cccc2c1C(=O)c1ccc(N3CCCC3)cc1S2(=O)=O	124.4%	79.4%	?	?	28.2µM*
O=C1C(=Cc2ccc(Cl)cc2)CCc2ccccc21	-26.3%	-8.0%	nt	9.3%	3.8%
COc1ccc(/C=C2\SC(=S)N(NS(=O)(=O)c3ccc(C)cc3)C2=O)c(OC)c1	-12.8%	?	-23.8%	-17.9%	-0.9%
COc1cc(NC(=O)c2cc3nc(-c4ccccc4)cc(-c4ccccc4)n3n2)cc(OC)c1OC	-14.5%	56.2µM*	-12.6%	17.9%	7.5%
CCN1CCc2c(sc(NC(=O)Cc3ccccc3)c2C(N)=O)C1	5.4%	3.1%	-21.7%	8.7%	-11.4%
CCCN(CC(=O)Nc1ccccc1C)C(=O)c1oc2ccc(OCC)cc2c1C	-3.1%	-16.5%	-18.3%	-11.2%	126µM*
O=C(Cn1ccc(=O)[nH]c1=O)c1ccc([N+](=O)[O-])o1	14.2%	7.0%	-26.7%	?	100µM*
COc1ccc(N(C(=O)c2ccco2)S(=O)(=O)c2ccc(F)cc2)cc1	5.5%	9.7%	-5.7%	9.4%	14.2%
CCOC(=O)c1c(-c2ccccc2)csc1NC(=O)C(C)NCc1ccco1 (stereo not drawn)	44.7µM*	?	-11.0%	1.3%	16.1%
CC1(C(=O)NS(=O)(=O)c2ccc(F)cc2F)CCN1C(=O)C1(c2ccc(Cl)cc2)CCC1 (stereo not drawn)	35.5µM*	?	nt	-1.0%	-16.9%
CCOC(=O)c1c(C)oc2nc(C)nc(NCc3ccc(OC)cc3)c12	nt	nt	-18.8%	nt	nt
O=C1C=C(Nc2ccccc2)c2ccccc2C1=O	-0.6%	-9.5%	12.6µM*	-13.9%	-6.0%
COc1cc(C(c2c(C(=O)O)[nH]c3ccccc23)c2c(C(=O)O)[nH]c3ccccc23)ccc1OCc1ccccc1	-25.8%	39.8µM*	?	-3.8%	0.7%
Cc1ccc(S(=O)(=O)NN2C(=O)/C(=C\c3ccc(Cl)cc3)SC2=S)cc1	-20.6%	?	-5.9%	-1.9%	-4.0%
CC(=O)Nc1ccc(S(=O)(=O)NCc2ccc3c(c2)CCN3C(C)=O)cc1	nt	nt	8.9%	nt	nt
CC(C)(C)C(=O)Nc1ccc2nc(SCC(=O)N3CCCC3)sc2c1	nt	nt	-11.7%	nt	nt
COc1cc(C)c2c(c1C=O)Oc1c(c(C)c(O)c3c1C(O)OC3=O)OC2=O (stereo not drawn)	?	-29.7%	15.8µM*	-2.4%	-0.3%
COc1ccc(NC(=O)CN(C)C(=O)CNC(=O)c2ccc3ccccc3c2)cc1	2.2%	12.5%	-24.5%	-12.7%	1.9%
CCOC(=O)/C(=C\C=C1/Sc2cc(OCC)c(OCC)cc2N1CC)C(C)=O	23.5%	9.3%	25.1µM*	1.6%	?
COc1ccc(-c2nc3scc(CCNS(=O)(=O)c4ccc(F)cc4C)n3n2)cc1	nt	nt	-3.1%	nt	nt
Cc1ccccc1Nc1cc2ccccc2c(=O)[nH]1	?	?	1µM*	20.0%	11.0%
CCN1CCc2c(sc(NC(=O)c3ccc(S(=O)(=O)N(C)c4ccccc4)cc3)c2C(=O)NC)C1	18.4%	7.0%	?	100µM*	8.3%
CCOc1ccc(NC(=O)c2oc3ccccc3c2NC(=O)C(C)(C)C)cc1	nt	nt	-25.8%	nt	nt
O=C(O)C1Nc2c(Cl)cc(Cl)cc2C2C=CCC12 (stereo not drawn)	-2.2%	17.8µM*	?	0.6%	4.7%
SMILES	EPAC2 antag	EPAC1 antagonist	USP1-UAF1 inh	EPAC2 ag	EPAC1 agonist
CC(CCc1ccccc1)NC(=O)Cn1c(=O)nc(-c2ccccc2)c2cc(Cl)ccc21 (stereo not drawn)	nt	nt	-13.2%	nt	nt
CCOc1ccc(/C=C2/SC(=O)NC2=S)cc1	-0.5%	-0.5%	-20.4%	1.8%	-9.9%
NC(=O)c1csc(-c2ccncc2)n1	-1.7%	0.3%	0.4%	9.6%	7.4%
Cc1ccccc1C(=O)Oc1cc(-c2ccc3c(c2)OCO3)cc(=O)c2c(C)oc(C)c12	nt	nt	-19.4%	nt	nt
COCCn1c2nc(=O)n(-c3ccccc3)c(=O)c-2nc2ccccc21	i	212.6%	28.2µM*	89.1µM*	89.1µM*
CCc1ccc(CNc2ccc(O)cc2)cc1	14.7%	8.91µM*	28.2µM*	8.8%	-0.2%
COc1ccc(CC(=O)Nc2ccc(C(N)=O)cc2)cc1	-1.2%	-21.2%	-5.1%	14.1%	6.5%
COc1ccc(S(=O)(=O)N(CC(=O)NCCSc2ccccc2)c2ccc(Cl)cc2)cc1	nt	nt	-15.6%	nt	nt
N#CC1=C2SCN(C3CCCCC3)CN2C(=O)CC1c1ccc(Cl)cc1 (stereo not drawn)	nt	nt	-22.2%	nt	nt
COc1cc(OC)c(NC(=O)c2oc3ccc4c(c3c2C)C(=O)CC(C)(C)O4)cc1Cl	nt	nt	-21.9%	nt	nt
CCN(CC)C(=O)c1sc2c(c1C)c(=O)n(-c1ccc(C)c(C)c1)c(=O)n2CC(=O)Nc1ccc(OC)cc1OC	nt	nt	-3.3%	nt	nt
CCOc1ccccc1NC1c2ccccc2C(=O)N1Cc1ccco1 (stereo not drawn)	15.8µM*	3.3%	-26.1%	11.7%	3.9%
O=C(Nc1ccccc1Cl)c1c(F)c(F)c(F)c(F)c1F	9.1%	5.4%	-12.2%	-5.7%	-1.1%
COc1ccc(-c2ncncc2-c2csc(C)n2)c(O)c1OC	6.3%	-13.6%	-0.8%	6.5%	4.1%
N#C/C(=C\c1ccccn1)c1nc2ccccc2s1	25.1µM*	?	424.4%	-106.7%	-42.0%
N#Cc1c(NC(=O)c2ccccc2Cl)n(Cc2ccccc2)c2nc3ccccc3nc12	44.7µM*	35.5µM*	25.1µM*	-15.3%	-6.8%
COc1ccc2c3c(cccc13)C(=O)CC2	125.0%	222.2%	?	112µM*	100µM*
Oc1ccc(Cl)cc1CNc1cccc2cccnc12	56.2µM*	-16.0%	-27.3%	10.2%	-15.6%
CCOC(=O)c1noc2ncn(CC(=O)O)c(=O)c12	nt	nt	-27.2%	nt	nt
CC(=O)Oc1c(Sc2ccccc2[N+](=O)[O-])c(C)nn1C(C)(C)C	50.1µM*	?	-21.0%	8.2%	9.6%
O=c1[nH][nH]c(-c2ccccc2O)c1C(C[N+](=O)[O-])c1ccc(Br)cc1 (stereo not drawn)	11.2µM*	17.1%	-11.5%	-8.7%	-13.0%
N#Cc1c(C#N)c(O)c2ccccc2c1O	6.8%	-19.2%	?	9.4%	-1.5%
CCOC(=O)Cc1ccc(NC(=O)NCc2c(-n3cccc3)sc3c2CCCC3)cc1	nt	nt	1.3%	nt	nt
CCOC(=O)c1ccc(/C=C2/C=C(c3ccccc3)N(c3ccc(Cl)c(C(=O)O)c3)C2=O)cc1	?	?	25.1µM*	7.5%	19.2%
CCCCCCCCCCCCN1[C@@H](CC(=O)O)c2cc(F)ccc2S1(=O)=O	?	79.4µM*	?	-22.4%	-40.3%
Cc1ccnc(NS(=O)(=O)c2ccc(NC(=O)Cc3c(F)cccc3Cl)cc2)n1	?	-0.1%	-24.7%	7.1%	-3.4%
